Test results as given in ChEMBL document CHEMBL1961873, “Compounds: GSK PKIS; Assays: Nanosyn kinase panel” (2012).

How the values were obtained:
[1] = target: Platelet-derived growth factor receptor beta (Homo sapiens) (UniProt P09619); details: at 1 µM;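 also: each value is a mean percent inhibition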
[2] = target: Tyrosine-protein kinase FRK (Homo sapiens) (UniProt P42685); details: at 0.1 µM
[3] = target: Tyrosine-protein kinase FRK (Homo sapiens) (UniProt P42685); details: at 1 µM
[4] = target: Protein-tyrosine kinase 2-beta (Homo sapiens) (UniProt Q14289); details: at 0.1 µM
[5] = target: Protein-tyrosine kinase 2-beta (Homo sapiens) (UniProt Q14289); details: at 1 µM
[6] = target: Proto-oncogene tyrosine-protein kinase receptor Ret (Homo sapiens) (UniProt P07949); details: at 0.1 µM
[7] = target: Proto-oncogene tyrosine-protein kinase receptor Ret (Homo sapiens) (UniProt P07949); details: at 1 µM
[8] = tested on: Proto-oncogene tyrosine-protein kinase receptor Ret (Homo sapiens), P07949 [V804L]; details: at 0.1 µM
[9] = tested on: Proto-oncogene tyrosine-protein kinase receptor Ret (Homo sapiens), P07949 [V804L]; details: at 1 µM
[10] = tested on: Proto-oncogene tyrosine-protein kinase receptor Ret (Homo sapiens), P07949 [Y791F]; details: at 0.1 µM
[11] = tested on: Proto-oncogene tyrosine-protein kinase receptor Ret (Homo sapiens), P07949 [Y791F]; details: at 1 µM
[12] = target: Macrophage-stimulating protein receptor (Homo sapiens) (UniProt Q04912); details: at 0.1 µM
[13] = target: Macrophage-stimulating protein receptor (Homo sapiens) (UniProt Q04912); details: at 1 µM
[14] = target: Proto-oncogene tyrosine-protein kinase ROS (Homo sapiens) (UniProt P08922); details: at 0.1 µM
[15] = target: Proto-oncogene tyrosine-protein kinase ROS (Homo sapiens) (UniProt P08922); details: at 1 µM
[16] = target: Proto-oncogene tyrosine-protein kinase Src (Homo sapiens) (UniProt P12931); details: at 0.1 µM
[17] = target: Proto-oncogene tyrosine-protein kinase Src (Homo sapiens) (UniProt P12931); details: at 1 µM
[18] = target: Tyrosine-protein kinase Srms (Homo sapiens) (UniProt Q9H3Y6); details: at 0.1 µM
[19] = target: Tyrosine-protein kinase Srms (Homo sapiens) (UniProt Q9H3Y6); details: at 1 µM
[20] = target: Tyrosine-protein kinase SYK (Homo sapiens) (UniProt P43405); details: at 0.1 µM;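 also: reported percentages are mean inhibition values for SYK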

Chain of Protein-tyrosine kinase 2-beta (Homo sapiens) (Q14289 whole entry, looked up): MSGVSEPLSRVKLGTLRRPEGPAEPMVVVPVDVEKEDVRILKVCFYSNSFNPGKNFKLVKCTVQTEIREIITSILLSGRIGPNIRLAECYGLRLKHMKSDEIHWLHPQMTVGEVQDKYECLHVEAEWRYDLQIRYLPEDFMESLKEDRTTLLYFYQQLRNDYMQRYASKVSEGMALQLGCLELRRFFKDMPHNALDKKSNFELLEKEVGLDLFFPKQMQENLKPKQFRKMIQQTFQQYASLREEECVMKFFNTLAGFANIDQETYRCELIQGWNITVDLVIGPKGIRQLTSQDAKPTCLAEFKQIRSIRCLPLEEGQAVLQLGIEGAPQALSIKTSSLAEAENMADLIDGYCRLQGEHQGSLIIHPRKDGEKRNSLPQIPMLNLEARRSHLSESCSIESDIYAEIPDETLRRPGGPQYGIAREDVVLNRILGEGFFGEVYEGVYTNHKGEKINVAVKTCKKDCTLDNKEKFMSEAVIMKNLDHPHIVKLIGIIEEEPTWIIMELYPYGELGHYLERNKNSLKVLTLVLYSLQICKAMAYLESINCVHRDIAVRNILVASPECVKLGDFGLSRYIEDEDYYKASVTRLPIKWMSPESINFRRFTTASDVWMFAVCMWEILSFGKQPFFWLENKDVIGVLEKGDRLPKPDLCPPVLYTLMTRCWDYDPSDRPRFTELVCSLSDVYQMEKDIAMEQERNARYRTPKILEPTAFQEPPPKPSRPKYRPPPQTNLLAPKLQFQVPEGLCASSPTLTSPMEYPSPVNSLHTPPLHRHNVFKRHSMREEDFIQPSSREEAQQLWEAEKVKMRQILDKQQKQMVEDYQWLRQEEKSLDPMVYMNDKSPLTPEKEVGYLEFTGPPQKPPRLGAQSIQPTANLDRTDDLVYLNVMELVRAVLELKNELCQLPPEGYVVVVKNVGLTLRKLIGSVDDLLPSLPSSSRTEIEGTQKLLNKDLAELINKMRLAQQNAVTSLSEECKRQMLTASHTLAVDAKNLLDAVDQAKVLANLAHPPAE
Chain of Proto-oncogene tyrosine-protein kinase Src (Homo sapiens) (P12931 2-536 limits assumed): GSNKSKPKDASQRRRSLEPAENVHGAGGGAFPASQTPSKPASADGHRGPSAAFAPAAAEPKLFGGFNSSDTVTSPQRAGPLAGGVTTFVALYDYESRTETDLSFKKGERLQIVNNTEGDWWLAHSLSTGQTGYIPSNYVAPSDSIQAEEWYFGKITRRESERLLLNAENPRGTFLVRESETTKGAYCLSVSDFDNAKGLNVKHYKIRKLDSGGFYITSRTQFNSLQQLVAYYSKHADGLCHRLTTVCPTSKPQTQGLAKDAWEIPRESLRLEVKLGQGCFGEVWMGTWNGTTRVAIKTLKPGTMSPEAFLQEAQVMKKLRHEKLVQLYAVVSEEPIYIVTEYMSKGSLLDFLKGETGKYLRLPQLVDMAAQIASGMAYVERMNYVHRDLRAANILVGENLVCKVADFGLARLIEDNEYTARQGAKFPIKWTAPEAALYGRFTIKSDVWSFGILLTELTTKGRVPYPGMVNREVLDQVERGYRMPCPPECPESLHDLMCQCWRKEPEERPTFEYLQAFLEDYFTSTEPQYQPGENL
Chain of Tyrosine-protein kinase Srms (Homo sapiens) (Q9H3Y6 whole entry): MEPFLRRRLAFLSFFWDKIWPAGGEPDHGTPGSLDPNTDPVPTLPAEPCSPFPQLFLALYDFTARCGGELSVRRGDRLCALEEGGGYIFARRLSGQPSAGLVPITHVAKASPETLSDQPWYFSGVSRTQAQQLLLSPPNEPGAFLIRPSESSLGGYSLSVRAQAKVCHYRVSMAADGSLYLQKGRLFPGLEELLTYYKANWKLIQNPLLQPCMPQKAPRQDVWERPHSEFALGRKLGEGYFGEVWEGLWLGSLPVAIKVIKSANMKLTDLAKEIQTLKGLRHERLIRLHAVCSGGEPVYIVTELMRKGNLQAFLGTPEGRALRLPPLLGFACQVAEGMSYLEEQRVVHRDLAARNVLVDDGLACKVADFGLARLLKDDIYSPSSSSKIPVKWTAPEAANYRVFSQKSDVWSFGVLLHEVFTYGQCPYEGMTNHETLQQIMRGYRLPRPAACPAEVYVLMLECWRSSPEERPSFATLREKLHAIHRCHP
Chain of Proto-oncogene tyrosine-protein kinase receptor Ret (Homo sapiens), P07949 [V804L] (P07949 whole entry V804L): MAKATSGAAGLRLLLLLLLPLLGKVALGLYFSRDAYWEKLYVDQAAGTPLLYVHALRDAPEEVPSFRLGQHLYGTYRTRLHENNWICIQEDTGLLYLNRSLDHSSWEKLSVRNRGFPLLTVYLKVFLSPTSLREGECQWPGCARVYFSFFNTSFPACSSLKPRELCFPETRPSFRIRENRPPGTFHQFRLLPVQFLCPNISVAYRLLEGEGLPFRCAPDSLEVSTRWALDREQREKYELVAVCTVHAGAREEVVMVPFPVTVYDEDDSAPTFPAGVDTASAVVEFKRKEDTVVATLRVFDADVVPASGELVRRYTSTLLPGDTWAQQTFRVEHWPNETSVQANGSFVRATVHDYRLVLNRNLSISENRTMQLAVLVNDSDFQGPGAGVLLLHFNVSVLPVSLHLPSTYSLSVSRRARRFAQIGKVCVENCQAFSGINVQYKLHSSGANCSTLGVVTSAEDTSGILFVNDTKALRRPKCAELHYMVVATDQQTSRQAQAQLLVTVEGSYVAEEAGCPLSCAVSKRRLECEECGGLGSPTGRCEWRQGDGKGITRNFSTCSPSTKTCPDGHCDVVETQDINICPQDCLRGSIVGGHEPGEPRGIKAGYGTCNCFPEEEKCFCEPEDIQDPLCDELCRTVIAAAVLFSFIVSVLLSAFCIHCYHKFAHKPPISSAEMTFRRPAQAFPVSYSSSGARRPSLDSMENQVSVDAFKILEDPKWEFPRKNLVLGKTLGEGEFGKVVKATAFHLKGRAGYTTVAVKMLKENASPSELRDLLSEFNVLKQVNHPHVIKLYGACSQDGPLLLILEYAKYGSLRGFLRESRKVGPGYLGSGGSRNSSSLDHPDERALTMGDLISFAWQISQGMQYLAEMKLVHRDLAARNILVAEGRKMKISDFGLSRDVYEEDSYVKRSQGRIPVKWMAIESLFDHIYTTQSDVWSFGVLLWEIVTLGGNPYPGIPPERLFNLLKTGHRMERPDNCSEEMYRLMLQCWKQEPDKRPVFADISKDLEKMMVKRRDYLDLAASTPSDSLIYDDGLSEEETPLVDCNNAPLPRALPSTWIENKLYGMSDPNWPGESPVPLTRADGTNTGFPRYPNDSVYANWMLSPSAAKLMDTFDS
Chain of Proto-oncogene tyrosine-protein kinase receptor Ret (Homo sapiens), P07949 [Y791F] (P07949 whole entry Y791F): as the sequence (P07949 whole entry V804L) above, with Y791F, L804V counted along it
Chain of Proto-oncogene tyrosine-protein kinase receptor Ret (Homo sapiens) (P07949 whole entry): as the sequence (P07949 whole entry V804L) above, with L804V counted along it
Chain of Macrophage-stimulating protein receptor (Homo sapiens) (Q04912 25-304 limits assumed): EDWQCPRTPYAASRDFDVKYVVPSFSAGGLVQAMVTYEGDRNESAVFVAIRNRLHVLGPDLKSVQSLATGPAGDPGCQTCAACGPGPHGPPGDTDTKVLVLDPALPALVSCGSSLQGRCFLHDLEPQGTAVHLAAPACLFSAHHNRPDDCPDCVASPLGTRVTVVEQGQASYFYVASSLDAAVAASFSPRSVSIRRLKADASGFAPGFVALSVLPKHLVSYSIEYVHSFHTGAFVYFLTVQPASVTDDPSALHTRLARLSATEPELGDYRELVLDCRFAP
Chain of Macrophage-stimulating protein receptor (Homo sapiens) (Q04912 310-1400 limits assumed): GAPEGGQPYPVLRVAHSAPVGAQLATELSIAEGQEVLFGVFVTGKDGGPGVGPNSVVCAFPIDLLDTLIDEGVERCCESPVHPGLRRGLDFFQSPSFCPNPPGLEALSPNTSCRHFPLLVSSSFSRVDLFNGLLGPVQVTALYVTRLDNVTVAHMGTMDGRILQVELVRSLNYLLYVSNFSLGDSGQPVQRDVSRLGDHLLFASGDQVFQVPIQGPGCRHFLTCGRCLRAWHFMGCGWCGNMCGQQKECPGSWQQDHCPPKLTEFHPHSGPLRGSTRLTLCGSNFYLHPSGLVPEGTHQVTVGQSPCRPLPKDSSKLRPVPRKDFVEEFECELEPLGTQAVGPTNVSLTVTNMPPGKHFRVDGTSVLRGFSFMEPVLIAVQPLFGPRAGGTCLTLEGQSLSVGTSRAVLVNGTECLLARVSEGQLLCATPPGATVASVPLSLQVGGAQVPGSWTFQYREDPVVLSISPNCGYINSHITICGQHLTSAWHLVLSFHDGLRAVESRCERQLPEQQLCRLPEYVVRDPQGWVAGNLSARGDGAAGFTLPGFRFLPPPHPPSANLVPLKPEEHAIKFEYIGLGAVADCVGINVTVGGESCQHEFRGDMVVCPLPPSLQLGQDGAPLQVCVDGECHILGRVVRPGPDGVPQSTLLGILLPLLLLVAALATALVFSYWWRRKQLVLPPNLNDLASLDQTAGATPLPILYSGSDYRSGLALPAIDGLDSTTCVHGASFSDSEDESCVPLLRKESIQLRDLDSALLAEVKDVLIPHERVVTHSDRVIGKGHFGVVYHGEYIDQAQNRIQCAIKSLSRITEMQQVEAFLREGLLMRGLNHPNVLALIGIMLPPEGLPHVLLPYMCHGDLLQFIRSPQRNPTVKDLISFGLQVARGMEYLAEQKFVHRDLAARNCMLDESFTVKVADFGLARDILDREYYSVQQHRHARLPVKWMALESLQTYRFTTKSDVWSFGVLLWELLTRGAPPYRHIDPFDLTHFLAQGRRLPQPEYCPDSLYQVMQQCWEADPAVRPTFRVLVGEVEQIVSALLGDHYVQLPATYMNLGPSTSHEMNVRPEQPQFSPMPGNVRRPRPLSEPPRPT

| SMILES | inhibition [1] [%] | inhibition [2] [%] | inhibition [3] [%] | inhibition [4] [%] | inhibition [5] [%] | inhibition [6] [%] | inhibition [7] [%] | inhibition [8] [%] | inhibition [9] [%] | inhibition [10] [%] | inhibition [11] [%] | inhibition [12] [%] | inhibition [13] [%] | inhibition [14] [%] | inhibition [15] [%] | inhibition [16] [%] | inhibition [17] [%] | inhibition [18] [%] | inhibition [19] [%] | inhibition [20] [%] |
| --- | --- | --- | --- | --- | --- | --- | --- | --- | --- | --- | --- | --- | --- | --- | --- | --- | --- | --- | --- | --- |
| Cc1ccc2c(-c3ccnc(Nc4cccc(C(F)(F)F)c4)n3)c(-c3ccccc3)nn2n1 | 85.2 | 5 | 30.1 | 16.5 | 59.5 | 15.4 | 51 | 2.52 | 3.3 | 6.2 | 37.9 | 2.85 | 13.6 | 7.31 | 9.43 | 25.3 | 72.9 | 1.71 | 22.1 | 0.45 |
| C[C@@H](Oc1cc(-n2cnc3ccc(OC[C@@H](O)CO)cc32)sc1C(N)=O)c1ccccc1Cl | 54.6 | 0.8 | 2.17 | -2.91 | -1.09 | 0.87 | 7.49 | 2.02 | 5.35 | -0.83 | 10.8 | -4.17 | 6.85 | 1.32 | 11.6 | 3.67 | 5.14 | 0.51 | 2.19 | 1.72 |
| COc1ccc2ncnc(Nc3ccc(OCc4ccccc4)cc3)c2c1 | 7.02 | 0.42 | 0.42 | -1.91 | 5.66 | 3.22 | 5.23 | 0.54 | 7.26 | 4.16 | 11.5 | 2.03 | 4.46 | 1.06 | 3.14 | 2.84 | 8.82 | -1.19 | 0.6 | -3.74 |
| CCn1c(-c2nonc2N)nc2c(C#CC(C)(C)O)nc(OCCNC)cc21 | 24.2 | 3.46 | 3.09 | 8.7 | 10.6 | 8.91 | 23.6 | 2.4 | 4.07 | 7.43 | 28.9 | 6.88 |  | 6.88 | 6.96 | 8.38 | 11.9 | -1.55 | -2.34 | 1.27 |
| COc1ccc(-c2nn3ncccc3c2-c2ccnc(Nc3cccc(C(F)(F)F)c3)n2)cc1 | 5.95 | 1.12 | 2.91 | 6.13 | 6.4 | 2.63 |  | 2.06 | 3.74 | 3.38 | 6.6 | 0.53 | -3.48 | 2.58 | 4.13 | 6.2 | 10 | -1.6 | 1.75 | -1.06 |
| O=C1Nc2ccc(-c3cccnc3)cc2C1=Cc1cc(Br)c(O)c(Br)c1 |  | 1.84 | 5.49 | 9.77 | 9.16 | -0.83 | 7.95 | 2.79 | 16.2 | 8.02 | 1.19 | -1.31 | 8.32 | 8.46 | 18.3 | 2.96 | 12.1 | 12.3 | 57.9 | -3.33 |
| CN(C)C(=O)O[C@H]1CN[C@H](C#Cc2cc3ncnc(Nc4ccc(OCc5cccc(F)c5)c(Cl)c4)c3s2)C1 | 6.43 | 1.37 | 1.4 | 6.18 | 3.98 | 4.97 | 19.5 | 3.2 | 4.12 | 3.68 | 9.1 | 1.31 | 5.82 | 4.25 | 4.65 | 3.86 | 6.56 | 0.59 | 0.93 | -7.75 |
| Nc1nccc(-c2c(-c3ccc(F)cc3)ncn2CCCN2CCOCC2)n1 | 11.8 | 1.5 | 1.08 | 9.24 | 8.65 | 4.75 | 5.26 | 1.67 | 4.72 | 2.28 | 24.9 | -1.76 | 2.17 | 5.06 | 5.81 | -0.33 | 8.77 | -1.41 | 1.12 | -6.28 |
| CC(C)c1ccc2c(c1)NC(=O)/C2=N/Nc1ccc(S(N)(=O)=O)cc1 | 29.8 | -0.9 | 2.77 |  |  | 8.25 | 34 | 1.58 | 6.41 | 4.75 | 30.7 | 1.23 | -1.8 | 0.66 | 3.01 | 3.8 | 14 | 0.59 | 0.2 | 1.61 |
| c1ccc(Cc2nc3ccc(Nc4ncnc5ccccc45)cc3[nH]2)cc1 | 14.8 | 2.62 | 0.81 | 2.62 | 13.4 | 4.63 | 9.44 | 2.59 | 9.82 | 3.35 | 6.8 | 4.08 | 5.82 | 4.22 |  | 0.79 | 12.8 | -1.79 | -2.82 | 8.94 |
| Oc1cccc(-c2nc(-c3ccccc3)[nH]c2-c2ccncc2)c1 | 17.1 | 2.98 | 16.5 | 7.31 | 14.2 | 27.4 | 72.8 | 4.04 | 7.21 | 30 | 71.2 | 1.43 | 5.25 | 4.41 | 9.95 | 18.7 | 63.2 | 3.43 | 8.65 | -2.15 |
| CN(c1ccc(NC(=O)Nc2ccc(OC(F)(F)F)cc2)cc1)c1ccnc(Nc2cccc(S(N)(=O)=O)c2)n1 | 82.1 | 5.62 | 40.9 | 5.52 | 59 | 79.8 | 72 | 53.8 | 86.4 | 67.4 | 92.1 | 54.3 | 90.5 | 15.2 | 66.9 | 41.9 | 86.5 | 0.09 | 14.3 | -1.49 |
| COc1cccc(-n2ncc3c(N/N=C/c4ccc(S(C)(=O)=O)cc4)ncnc32)c1 | 78.1 | 0.47 | 3.05 | 3.04 | 5.9 | 11.4 | 30.7 | 4.8 | 8.24 | 14.1 | 26.7 | 29.4 | 44.3 | 7.29 | 27.2 | 56.5 | 77.4 | 4.95 | 17.8 | -2.46 |
